# Vif-APOBEC3G blk: inhibitors of Vif-APOBEC3G interaction; AID 602310; Potency, µM (series often up to 46.1 µM), inactives show at the top dose activity, negative = active, most hits filed as inhibitors; 0.076% of 410,000 active; Q9HC16; HeLa A3G-eYFP + Vif (tagged APOBEC3G with the HIV-1 protein that degrades it), YFP fluorescence, overnight; note: potency is the fitted concentration of half-maximal effect; % is set by controls: 0 for no effect and ±100 for the full control effect; nearly all actives have a fitted effect of over 60% in size
#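 Read-out is eYFP fluorescence (Ex 488/Em 500-530) from Vif-expressing HeLa A3G-eYFP cells; more signal means A3G escaped Vif-mediated degradation. Cells plated overnight, compound pinned in, incubated overnight at 37 deg C.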
# Vif-APOBEC3F blk: Vif-A3F binding inhibition; HeLa A3F-eYFP + Vif (tagged APOBEC3F with the HIV-1 protein that degrades it), YFP fluorescence increase; Potency, µM (highest dose often 46.1 µM), inactives show at the highest dose activity, negative = active; 0.2% of 390,000 active; AID 602313; note: potency is the fitted concentration of half-maximal effect; % of control where 0% means no effect; nearly all actives have a fitted effect of over 65% in size
#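 HeLa cells stably expressing A3F-eYFP plus Vif, plated and incubated overnight at 37 deg C, then exposed to compounds overnight at 37 deg C. Blocked degradation read as raised yellow fluorescence (Ex 488/Em 500-530).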
# Epigenetic reg: epigenetic control regulation, reporter derepression; murine LDR cells, GFP reporter derepression, 30 h; Potency, µM (titrated, usually from 53.9 µM), without a hit: at the highest dose GFP activation, most hits filed as activators; 0.2% of 280,000 active; note: potency is the fitted concentration of half-maximal effect; % of control where 0% means no effect; nearly all actives have a fitted effect of over 60% in size
#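 Murine LDR cells bearing a silenced CMV-driven GFP reporter were exposed to compound for 30 h at 37 C. After PBS washes, GFP-positive cells (20-120 um objects) counted by laser-scanning microplate cytometry.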
# C127i cell count: counter-screen for epigenetic modulators: effect in parental c127i cells; shares compounds with Epigenetic reg; Potency, µM, for inactives: at the top dose fluorescent cell count, usual class: activators; 20% of 60 active; mouse c127i parental cells, fluorescent cell count, 30 h
# HCC4017 tox: HCC4017 cytotoxicity of epigenetic modulator hits; shares compounds with Epigenetic reg; HCC4017 NSCLC viability, CellTiter-Glo ATP luminescence, 72 h; Potency, µM (top dose mostly 46.1 µM), for the others: at the top dose activity change, negative = cytotoxicity, hits mostly cytotoxic; 30% of 45 active
# H358 viab: reduces H358 lung cancer cell viability among epigenetic modulators | 30% of 45 active | shares compounds with Epigenetic reg | Potency, µM (doses to about 46.1 µM), without a hit: top-dose activity change, negative = viability loss, most hits filed as cytotoxic | H358 NSCLC viability, ATP luminescence, 72 h | AID 493074
# An asterisk follows results filed as active; ? = inconclusive; . = not tested or not shown. An excerpt weighted towards active compounds, which were near 0.34% of everything screened. Calls come from the whole dose curve; as a rule, active = well fitted curve in the direction sought with a large enough effect; inconclusive = small, poorly fitted or top-dose-only effect, or another doubt; inactive = no such curve, though single readings can be large; an effect the other way counts as inactive or inconclusive.
SMILES,Vif-APOBEC3G blk,Vif-APOBEC3F blk,Epigenetic reg,C127i cell count,others
CCN1C/C(=C/c2cccs2)c2nc3ccccc3c(C(=O)O)c2C1,-0.3%,-8.6%,-1.0%,.,
CCOC(=O)/C=c1\s/c(=C\c2ccc(C)cc2)c(=O)n1CC(=O)NCc1ccco1,-6.2%,-5.2%,?,.,
Cc1ccc(NC(=O)Nc2ccon2)cc1,0.5%,2.6%,.,.,
O=S1(=O)CCOC[C@H](c2ccccc2)N1Cc1ccc(F)cc1,-3.1%,.,.,.,
Cc1sc2cc3c(c(C(=O)c4ccccc4)[n+]2c1C)-c1cccc2cccc-3c12,-9.3%,16.8%,-1.0%,.,
COc1ccc(NC(=O)c2sc3nc(-c4ccc(OC)cc4)cc(C(F)(F)F)c3c2N)cc1,?,?,7.08µM*,3.98µM*,
Cc1ccc(C(C)C)c(OCc2ccc(C(=O)N/N=C/c3cccc(O)c3O)cc2)c1,-11.4%,-3.7%,?,1.0%,HCC4017 tox=1.99µM*;H358 viab=0.56µM*

# Screening data: PubChem, National Center for Advancing Translational Sciences (NCATS)
